Experimental data: the antibiotic and cytotoxicity screens of Wong et al. (2023)
Hit rate of the full screen: of about 39,000 compounds, about 3,300 (8.5%) were called active. What follows is part of a selection rich in actives, with near analogues and random picks from the rest.

These molecules were tested on HepG2 (assay: cytotoxicity call (relative viability < 0.9)). Conditions: 10 µM.

| SMILES | cytotoxicity call |
| --- | --- |
| Cc1cc(F)ccc1S(=O)(=O)N1[C@@H]2CC[C@@H](C2)[C@H]1c1nc2cccc(OCc3ccc(F)cc3)c2[nH]1 | inactive |
| C[C@H](CO)N1C[C@H](C)[C@@H](CN(C)C(=O)Nc2ccccc2C(F)(F)F)OCc2ccccc2-c2c(n(C)c3ccccc23)C1=O | active |
| NC(=O)CC[C@H]1CCCNC1 | inactive |
| CC(C)=CCCC(C)=CCCC(C)=CCO [trans,trans-FARNESOL ] | inactive |
| C=CCC[C@@H](Cc1ccc(F)cc1)C(=O)OC[C@H](Cc1c[nH]c2ccccc12)NC(=O)[C@@H](CC=C)CC(=O)N(CCO)Cc1ccccc1 | inactive |
| C[C@H](CO)N1C[C@H](C)[C@H](CN(C)S(=O)(=O)c2ccccc2)Oc2ccc(NS(=O)(=O)c3cn(C)cn3)cc2CC1=O | inactive |
| C[C@@H]1CN([C@@H](C)CO)C(=O)c2cc(NS(=O)(=O)c3ccc(Cl)cc3)ccc2O[C@@H](C)CCCCO[C@H]1CN(C)C(=O)CCC(F)(F)F | inactive |
| CC(C)(C)S(=O)N1Cc2cc(C(=O)Nc3ccc(-c4ccccc4)cc3)nc(-c3cccc(-c4cccc(F)c4)c3)c2[C@@H]1CCO (some centres not stated) | active |
| C[C@H]1CCCCO[C@H](CN(C)Cc2ccc(Cl)c(Cl)c2)[C@@H](C)CN([C@@H](C)CO)C(=O)c2cc(NS(=O)(=O)c3ccc(F)cc3)ccc2O1 | inactive |
| OC[C@@H]1CCCN1 | inactive |
| Cc1ccc(S[C@]2(C(=O)NCC(C)C)CC(=O)N(C3Cc4ccccc4C3)[C@@H]2c2ccc(CO)cc2I)cc1 | inactive |
| CCN(CC)CCNc1nc(=O)[nH]nc1C | inactive |
| Cc1noc(C)c1NC(=O)Nc1ccc2c(c1)C(=O)N([C@@H](C)CO)C[C@@H](C)[C@@H](CN(C)Cc1ccc(Cl)c(Cl)c1)OCCCC[C@@H](C)O2 | active |
| C[C@H]1CN([C@@H](C)CO)C(=O)Cc2cc(NC(=O)Cc3cn(C)c4ccccc34)ccc2O[C@H]1CN(C)Cc1ccc(C(F)(F)F)cc1 | active |
| C=CCN(C#N)c1nc(N(C)C)nc(N(C)C)n1 | inactive |
| Cc1ccc(S(=O)(=O)N(C)C[C@H]2OCCCC[C@@H](C)Oc3ccc(NC(=O)Cc4ccccc4)cc3C(=O)N([C@@H](C)CO)C[C@@H]2C)cc1 | inactive |
| C[C@H]1CCCCO[C@@H](CN(C)C(=O)Nc2ccc(F)cc2)[C@@H](C)CN([C@@H](C)CO)C(=O)c2cc(NS(=O)(=O)c3ccc(Cl)cc3)ccc2O1 | inactive |
| CNC(=O)C[C@@H]1CC[C@H]2[C@@H](COc3ccc(NC(=O)c4ccc(C(F)(F)F)cc4)cc3C(=O)N2C)O1 | inactive |
| C[C@H](CO)N1C[C@H](C)[C@@H](CN(C)S(C)(=O)=O)Oc2ccc(NS(=O)(=O)c3ccc(Cl)cc3)cc2CC1=O | inactive |
| CCS(=O)(=O)N1CC[C@]2(CC1)CN([C@@H](CO)c1c2c2ccc(cc2n1C)OC)C(=O)Nc1c(noc1C)C | inactive |
| COc1ccc2c3c([nH]c2c1)[C@@H](CO)N(C[C@]13CN(CCc2ccccc2)C1)C(=O)CN1CCOCC1 | inactive |
| C[C@@H]1CN([C@@H](C)CO)C(=O)c2cc(NC(=O)NC3CCCCC3)ccc2O[C@H]1CN(C)Cc1ccc(Cl)c(Cl)c1 | inactive |
| C[C@@H]1CN([C@@H](C)CO)C(=O)c2cccc(NC(=O)Nc3ccc(C(F)(F)F)cc3)c2O[C@H]1CN(C)Cc1ccc(Cl)c(Cl)c1 | active |
| C[C@@H]1CN([C@H](C)CO)C(=O)c2cc(NC(=O)Nc3ccc4c(c3)OCO4)ccc2O[C@@H](C)CCCCO[C@H]1CN(C)S(=O)(=O)c1ccc(Cl)cc1 | active |

| SMILES | cytotoxicity call |
| --- | --- |
| C[C@@H]1CN([C@@H](C)CO)S(=O)(=O)c2ccc(C#CCN(C)C)cc2O[C@H]1CN(C)C | inactive |
| C[C@@H]1CCCCO[C@H](CN(C)C(=O)CCC(F)(F)F)[C@H](C)CN([C@@H](C)CO)C(=O)c2cc(NC(=O)CCCCCC(=O)Nc3ccccc3N)ccc2O1 | inactive |
| CC(C)NC(=O)N(C)C[C@H]1Oc2ccc(NC(=O)Nc3ccc4c(c3)OCO4)cc2CC(=O)N([C@H](C)CO)C[C@H]1C | inactive |
| C[C@@H]1CCCCO[C@H](CN(C)Cc2ccc3c(c2)OCO3)[C@H](C)CN([C@@H](C)CO)C(=O)c2cc(NC(=O)Nc3ccc(C(F)(F)F)cc3)ccc2O1 | active |
| O=S(=O)(NCC[C@@H]1CC[C@H](NS(=O)(=O)c2ccccc2Cl)[C@H](CO)O1)c1ccc(F)cc1 | inactive |
| C[C@H](CO)N1C[C@H](C)[C@H](CN(C)S(=O)(=O)c2ccc(F)cc2)OCCCC[C@H](C)Oc2ccc(NC(=O)Cc3ccccc3)cc2C1=O | inactive |
| COc1ccc(S(=O)(=O)Nc2ccc3c(c2)C(=O)N([C@@H](C)CO)C[C@H](C)[C@H](CN(C)S(=O)(=O)c2ccc(Cl)cc2)OCCCC[C@H](C)O3)cc1 | inactive |
| CC(C)NC(=O)N(C)C[C@@H]1Oc2c(NC(=O)C3CCOCC3)cccc2C(=O)N([C@H](C)CO)C[C@@H]1C | inactive |
| C[C@H](CO)N1C[C@H](C)[C@@H](CN(C)C(=O)Nc2ccc3c(c2)OCO3)Oc2ncc(-c3ccncc3)cc2C1=O | inactive |
| C[C@H](CO)N1C[C@H](C)[C@@H](CN(C)CC2CCCCC2)OCCCC[C@H](C)Oc2ccc(NC(=O)Nc3ccc4c(c3)OCO4)cc2C1=O | inactive |
| C[C@H](CO)N1C[C@H](C)[C@H](CN(C)Cc2ccc(C(=O)Nc3ccccc3N)cc2)Oc2c(NC(=O)c3nc4ccccc4s3)cccc2C1=O | inactive |
| CC(CN)(Cc1ccccc1Cl)C(=O)O (configuration not stated) | inactive |
| CN(C)C(=O)C[C@@H]1CC[C@@H](NC(=O)C2CCOCC2)[C@H](CO)O1 | inactive |
| C[C@H](CO)N1C[C@H](C)[C@H](CN(C)C(=O)Nc2ccc(F)cc2)Oc2ncc(C#Cc3ccc(C(F)(F)F)cc3)cc2C1=O | inactive |
| CC(C)NC(=O)Nc1ccc2c(c1)C(=O)N([C@H](C)CO)C[C@H](C)[C@H](CN(C)Cc1ccc(C(F)(F)F)cc1)OCCCC[C@H](C)O2 | inactive |
| NCc1ccc2occc2c1 | inactive |
| C[C@H](CO)N1C[C@H](C)[C@H](CN(C)C(=O)Nc2ccc(C(F)(F)F)cc2)Oc2ccc(NC(=O)Nc3ccc(F)cc3)cc2CC1=O | inactive |
| C[C@H](CO)N1C[C@H](C)[C@H](CN(C)C(=O)Nc2ccc(C(F)(F)F)cc2)Oc2ccc(NC(=O)Nc3ccc4c(c3)OCO4)cc2C1=O | inactive |
| C[C@@H]1CN([C@@H](C)CO)C(=O)Cc2cc(NC(=O)C3CCCCC3)ccc2O[C@H]1CN(C)Cc1ccc(C(F)(F)F)cc1 | inactive |
| CCS(=O)(=O)Nc1ccc2c(c1)C(=O)N(C)C[C@@H](OC)[C@H](C)CN(Cc1cccnc1)[C@H](C)CO2 | inactive |
| Cc1cc(C(=O)Nc2cccc3c2O[C@@H](CN(C)Cc2ccccc2)[C@@H](C)CN([C@H](C)CO)C3=O)n(C)n1 | inactive |
| COc1ccc(-c2cnc3c(c2)C(=O)N([C@H](C)CO)C[C@H](C)[C@H](CN(C)S(=O)(=O)c2ccc(C#N)cc2)O3)cc1 | inactive |
| Cc1cn(-c2cc(NC(=O)c3ccc(C)c(Nc4nccc(-c5cccnc5)n4)c3)cc(C(F)(F)F)c2)cn1 | active |
| C=CCOC(=O)[C@@H]1[C@H]2C(=O)O[C@H](c3ccccc3)[C@H](c3ccccc3)N2[C@H](c2ccc(OCCOC(=O)[C@H]3C[C@H]4C(=O)N5CCC[C@H]5C(=O)N4[C@H]3c3ccc(O)cc3)cc2)[C@@]12C(=O)Nc1ccccc12 | inactive |
